# According to PubChem BioAssay (NCATS):
# Values joined by “and” are separate entries in the source; they are usually repeats but may differ in a detail not shown here. Equal entries are not always repeated. Inconclusive results are not listed. Where a structure was tested more than once in an assay, its records may differ in their call. Active and inactive are the calls of the source. Unless noted, calls come from the whole dose curve; as a rule, active = well fitted curve in the direction sought with a large enough effect; inconclusive = small, poorly fitted or top-dose-only effect, or another doubt; inactive = no such curve, though single readings can be large; an effect the other way counts as inactive or inconclusive.
# Assays:
# [1] = qHTS assay for small molecule agonists of the antioxidant response element (ARE) signaling pathway (AID 651741; active = well fitted activation curve with a large enough effect in the signal ratio; the % refers to the signal ratio; note: potency is the fitted concentration of half-maximal effect; for activation: % of control where 0% means no effect); settings: HepG2 ARE-bla reporter, beta-lactamase FRET ratio, 16 h; series mostly up to 96 µM
# Procedure, shortened: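 Compounds in DMSO are pinned onto HepG2 ARE-bla cells (2,000/well) that were preincubated 5 h; plates stay 16 h at 37 C, then beta-lactamase activity is detected with LiveBLAzer B/G substrate by fluorescence.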
# [2] = qHTS assay for small molecule activators of the p53 signaling pathway (AID 651743; active = well fitted activation curve with a large enough effect in the signal ratio, not every such curve was filed as active; the % refers to the signal ratio; note: % of control where 0% means no effect); settings: HCT-116 p53RE-bla, beta-lactamase FRET ratio, 16 h; stronger effect = higher value
# Procedure, shortened: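 Cell-based beta-lactamase reporter (p53 response elements, HCT-116 background). After a 5-hour preincubation, cells received compound for 16 hours at 37 C; substrate development ran 2 hours at room temperature.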
# [3] = qHTS assay for small molecule activators of the nuclear factor-kappa B (NF-kB) signaling pathway (AID 651749; active = well fitted activation curve with a large enough effect in the signal ratio; the % refers to the signal ratio; note: % of control where 0% means no effect); settings: NF-kB-bla ME-180 cells, beta-lactamase FRET ratio, 16 h; stronger effect = higher value
# Procedure, shortened: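 Screening used 2,000 ME-180 reporter cells per well exposed to pinned compound (23 nL) or DMSO; after 16 hr at 37C, beta-lactamase expression under NF-kB control was assessed through FRET.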
# [4] = qHTS assay for small molecule disruptors of the mitochondrial membrane potential - 1 hr assay (AID 651754; calls by dose curve; note: potency is the fitted concentration of half-maximal effect; nearly all actives have a fitted effect of over 35% in size)
# Excerpt: (§1) National Center for Advancing Translational Sciences [NCATS]
# (§2) NIH Chemical Genomics Center [NCGC]
# (§3) National Institutes of Environmental Health Sciences [NIEHS]
# (§4) National Toxicology Program [NTP]
# Mitochondrial membrane potential (MMP), one of the parameters for mitochondrial function, is generated by mitochondrial electron transport chain that creates an electrochemical gradient by a series of redox reactions. This gradient drives the synthesis of ATP, a crucial molecule for various cellular processes. Measuring MMP in living cells is commonly used to assess the effect of chemicals on mitochondrial function. […] The dye accumulates in the mitochondria of healthy cells as aggregates, with red fluorescence. The mitochondrial potential collapses and the dye can no longer accumulate in the mitochondria and remains in the cytoplasm in monomers, with green fluorescence.
# 2,000 HepG2 cells in 5 uL/well were dispensed into black, clear-bottom 1536-well plates using a Multidrop Combi (Thermo Scientific) dispenser. The assay plates were incubated overnight at 37C to allow cells to attach to the wells, followed by the transfer of 23 nL compound or DMSO vehicle by a pin tool (Kalypsys). The plates were incubated for 1 hr at 37C and 5% CO2, followed by the addition of 5 uL of 2X Mito-MPS dye (BD Biosciences) into each well using Flying Reagent Dispenser (Aurora Discovery) and then following 30 min incubation at 37C. Fluorescence intensity (490nm excitation and 535nm emission for monomers; and 540nm excitation and 590nm emissions for aggregates) was measured using an Envision plate reader.
# [5] = qHTS assay for small molecule disruptors of the mitochondrial membrane potential - 5 hr assay (AID 651755; calls by dose curve; note: nearly all actives have a fitted effect of over 40% in size; note: potency is the fitted concentration of half-maximal effect); settings: JC-1-type ratio dye; series mostly up to 92.2 µM
# Procedure, shortened: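 HepG2 cells, attached overnight at 37C, were exposed to compound or DMSO for 5 hr at 37C, 5% CO2. Mito-MPS dye was then added for 30 min, and fluorescence read at 490/535 nm (monomers) and 540/590 nm (aggregates).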
# [6] = target: Peroxisome proliferator-activated receptor alpha (Homo sapiens) (UniProt Q07869); experiment: qHTS assay for small molecule agonists of the peroxisome proliferator-activated receptor alpha (PPARalpha) signaling pathway (AID 651778); settings: PathHunter PPARalpha complementation, chemiluminescence, 6 h; stronger effect = higher value; note: % of control where 0% means no effect
# Sequence of Peroxisome proliferator-activated receptor alpha (Homo sapiens) (Q07869 whole entry, looked up): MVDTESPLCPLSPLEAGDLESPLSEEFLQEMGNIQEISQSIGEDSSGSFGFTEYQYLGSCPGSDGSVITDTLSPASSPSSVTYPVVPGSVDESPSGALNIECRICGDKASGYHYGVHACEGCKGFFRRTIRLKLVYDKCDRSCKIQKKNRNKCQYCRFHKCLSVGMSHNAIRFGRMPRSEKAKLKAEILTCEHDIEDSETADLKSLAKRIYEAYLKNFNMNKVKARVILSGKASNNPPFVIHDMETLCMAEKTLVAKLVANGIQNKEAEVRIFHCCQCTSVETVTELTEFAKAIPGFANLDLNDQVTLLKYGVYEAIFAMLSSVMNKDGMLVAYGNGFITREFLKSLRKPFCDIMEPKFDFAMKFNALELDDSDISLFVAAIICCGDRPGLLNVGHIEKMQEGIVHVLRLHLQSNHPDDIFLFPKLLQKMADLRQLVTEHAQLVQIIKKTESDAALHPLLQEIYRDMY
# Procedure, shortened: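 Cells plated at 2,000/well and held overnight at 37 C, 5% CO2, then compound added by pin tool for 6 hr; after PathHunter detection reagent and 60 min at room temperature, chemiluminescence from enzyme complementation was read.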
# [7] = target: Tumor necrosis factor (Homo sapiens) (UniProt P01375); experiment: qHTS assay to identify small molecules that stimulate Tumor Necrosis Factor-alpha (TNF-alpha) secretion (AID 651757; active = well fitted curve in the direction sought with a large enough effect in the signal ratio; the % refers to the signal ratio; note: 0% is about no effect); settings: Human cells, HTRF 665/615 ratio; series mostly up to 92.2 µM
# Sequence of Tumor necrosis factor (Homo sapiens) (P01375 whole entry, looked up): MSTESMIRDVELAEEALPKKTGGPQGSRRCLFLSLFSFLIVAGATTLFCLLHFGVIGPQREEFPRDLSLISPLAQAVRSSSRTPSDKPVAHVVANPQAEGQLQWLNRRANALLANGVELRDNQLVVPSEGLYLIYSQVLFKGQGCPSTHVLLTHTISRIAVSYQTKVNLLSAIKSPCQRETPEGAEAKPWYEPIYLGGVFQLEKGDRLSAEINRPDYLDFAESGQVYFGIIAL
# Procedure, shortened: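 Read-out is HTRF, a TR-FRET sandwich of cryptate- and XL665-labeled anti-TNF-alpha antibodies detecting cytokine secreted by THP-1 cells. Cells had been incubated with test compounds at 37 C for 17 hrs beforehand.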
# [8] = qHTS assay for environmental chemicals that activate the Aryl hydrocarbon Receptor (AhR) signaling pathway (AID 651777); settings: 1A2-DRE human hepatoma cells, luciferase, 24 h; activation: stronger effect = higher value; note: nearly all actives have a fitted effect of over 15% in size; note: potency is the fitted concentration of half-maximal effect; for activation: % of control where 0% means no effect
# Procedure, shortened: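 Human hepatoma 1A2-DRE cells stably carrying a DRE/CYP1A2 promoter–luciferase reporter, 1,200 cells/well, exposed to compound 24 hr at 37 C. Luciferase read by One-Glo luminescence after 30 min at room temperature; increased signal marks AhR activation.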
# [9] = target: Nuclear receptor ROR-gamma (Homo sapiens) (UniProt P51449); experiment: qHTS assay for small molecule antagonists of the retinoid-related orphan receptor gamma (ROR-gamma) signaling pathway (AID 651802); settings: ROR-gamma antagonist cell reporter assay; series mostly up to 92.2 µM; note: nearly all actives have a fitted effect of over 60% in size; note: potency is the fitted concentration of half-maximal effect
# Sequence of Nuclear receptor ROR-gamma (Homo sapiens) (P51449 whole entry, looked up): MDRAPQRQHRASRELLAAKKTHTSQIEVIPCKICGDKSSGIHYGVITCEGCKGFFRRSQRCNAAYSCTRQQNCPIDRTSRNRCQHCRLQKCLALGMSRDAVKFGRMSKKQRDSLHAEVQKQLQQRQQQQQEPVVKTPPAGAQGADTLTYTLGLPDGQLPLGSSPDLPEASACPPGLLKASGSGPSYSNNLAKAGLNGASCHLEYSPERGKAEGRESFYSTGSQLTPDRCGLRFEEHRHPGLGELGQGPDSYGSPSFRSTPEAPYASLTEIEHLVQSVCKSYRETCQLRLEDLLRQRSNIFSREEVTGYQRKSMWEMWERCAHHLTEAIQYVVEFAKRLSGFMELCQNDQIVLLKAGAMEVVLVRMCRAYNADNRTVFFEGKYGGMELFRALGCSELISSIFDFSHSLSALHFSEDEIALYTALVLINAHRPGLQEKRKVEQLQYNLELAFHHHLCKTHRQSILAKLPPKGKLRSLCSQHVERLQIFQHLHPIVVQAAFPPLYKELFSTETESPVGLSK
# Procedure, shortened: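 CHO, TET-inducible ROR + RORE-LUC reporter, 1536-well qHTS. Compound pinned, doxycycline added, 16hr 37C/5% CO2. ONE-Glo, 30 min RT, luminescence; signal drop scored as antagonism.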
# [10] = qHTS assay to identify small molecules that stimulate interleukin-8 (IL-8) secretion (AID 651758; active = well fitted activation curve with a large enough effect in the signal ratio; the % refers to the signal ratio; note: 0% is about no effect); settings: HTRF ratio (665/615); series mostly up to 92.2 µM
# Excerpt: as §1, §2, §3, §4
# Interleukin-8 is a 8 kDa chemokine produced by macrophages and other cells like epithelial cells that is often associated with inflammation. Interleukin-8 secretion is a key parameter in localized inflammation. There is a growing concern for some of environmental chemicals which may contribute the increasing the incidence of inflammation. A homogeneous IL-8 assay using Time Resolved fluorescence (HTRF) technology based on Time Resolved Fluorescent Resonance Energy Transfer (TR-FRET) allows to measure IL-8 secreted from the cells in a 1536-well plate format.
# THP-1 cells were dispensed at 2000 cells/5ul/well in 1536-well white solid plates. After addition of 23 nl of compound, positive controls and DMSO only, the assay plates were incubated at 37 C for 16 hrs, followed by addition of 5 uL of mixture of cryptate labeled and XL665 labeled anti-IL-8 antibodies. After the assay plates were incubated at room temperature for 1-3 hrs, the plates were measured by an EnVision plate reader.
structure (smiles),measurement,setting,value
O=c1c(O)c(-c2ccc(O)cc2)oc2cc(O)cc(O)c12,Potency,[1],21.7 µM (active)
same,activation,[2],2.31% (inactive) and 6.56% (inactive)
same,activation,[3],-2.22% (inactive) and -4.27% (inactive)
same,Potency,[4],5.31 µM (active)
same,Potency,[5],8.41 µM (active)
same,max response,[6],-3% (inactive) and -2.05% (inactive)
CC(=O)c1ccc(S(=O)(=O)NC(=O)NC2CCCCC2)cc1,Potency,[1],inactive
same,activation,[2],-2.83% (inactive) and -1.75% (inactive)
same,activation,[3],-0.811% (inactive) and -1.71% (inactive)
same,outcome,[7],inactive
same,activation,[8],-0.49% (inactive) and 0.0331% (inactive)
same,max response,[6],9.98% (inactive) and -1.51% (inactive)
same,Potency,[9],inactive
CC/C(=C(\c1ccccc1)c1ccc(OCCN(C)C)cc1)c1ccccc1,outcome,[7],inactive
same,activation,[8],-5.69% (inactive) and -2.28% (inactive)
same,Potency,[9],29.8 µM (active)
O=c1[nH]cnc2c1ncn2[C@H]1CC[C@@H](CO)O1,Potency,[1],inactive
same,Potency,[5],inactive
same,outcome,[7],inactive
same,outcome,[10],inactive
same,activation,[8],-1.42% (inactive) and 4.55% (inactive)
same,max response,[6],-3.68% (inactive) and -4.63% (inactive)
same,Potency,[9],inactive
CC(=O)N[C@@H](CS)C(=O)O,Potency,[1],inactive
same,activation,[2],0.943% (inactive)
same,activation,[8],-0.0175% (inactive)
same,max response,[6],-0.248% (inactive)
O=c1cc(-c2ccc(O)cc2)oc2cc(O)cc(O)c12,Potency,[1],24.3 µM (active) and 33.5 µM (active)
same,Potency,[4],2.98 µM (active)
same,Potency,[5],5.96 µM (active)
same,max response,[6],-4.82% (inactive) and -0.91% (inactive)
O=C(O)c1cc(O)c2c(c1)C(=O)c1cccc(O)c1C2=O,activation,[3],1% (inactive)
same,Potency,[4],8.41 µM (active)
same,Potency,[5],5.31 µM (active)
same,activation,[8],1.52% (inactive)
same,max response,[6],-6.2% (inactive)
same,Potency,[9],37.6 µM (active)
O=C(O)Cc1cccc2ccccc12,Potency,[1],inactive
same,activation,[2],-2.96% (inactive) and -4.77% (inactive)
same,activation,[3],-0.417% (inactive) and -0.959% (inactive)
same,outcome,[7],inactive
same,activation,[8],0.508% (inactive) and -1.02% (inactive)
same,max response,[6],-0.727% (inactive) and -1.42% (inactive)
same,Potency,[9],inactive
CCn1cc(C(=O)O)c(=O)c2ccc(C)nc21,Potency,[1],inactive
same,activation,[3],-0.653% (inactive) and -1.68% (inactive)
same,max response,[6],-3.78% (inactive) and -0.0141% (inactive)
same,Potency,[9],inactive
O=C1NC(=O)C(c2ccccc2)(c2ccccc2)N1,Potency,[1],34.4 µM (active) and inactive
same,outcome,[7],inactive
same,activation,[8],-0.809% (inactive) and 0.125% (inactive) and -0.632% (inactive)
same,max response,[6],-3.11% (inactive) and -0.24% (inactive) and -0.609% (inactive)
same,Potency,[9],inactive
O=c1c(-c2ccc(O)cc2)coc2cc(O)ccc12,Potency,[1],27.3 µM (active) and 42.2 µM (active)
same,activation,[2],-1.55% (inactive) and 1.43% (inactive)
same,activation,[3],-0.613% (inactive) and -0.223% (inactive)
same,Potency,[4],18.8 µM (active)
same,Potency,[5],21.1 µM (active)
same,outcome,[7],inactive
same,max response,[6],0.0671% (inactive) and -0.373% (inactive)
same,Potency,[9],inactive
O=C(O)c1cc(-c2ccccc2)nc2ccccc12,activation,[2],-1.06% (inactive)
same,activation,[3],-3.75% (inactive)
same,activation,[8],4.06% (inactive)
same,max response,[6],-3.44% (inactive)
CCCCC1C(=O)N(c2ccccc2)N(c2ccccc2)C1=O,Potency,[1],inactive
same,activation,[3],-1.5% (inactive) and -1.29% (inactive)
same,outcome,[7],inactive
same,outcome,[10],inactive
same,activation,[8],-1.23% (inactive) and 0.389% (inactive)
same,max response,[6],-2.74% (inactive) and -1.79% (inactive)
same,Potency,[9],inactive
CN(C)CCC(c1ccccc1)c1ccccn1 (configuration not stated),Potency,[1],37.6 µM (active)
same,activation,[2],1.39% (inactive)
same,activation,[3],-0.458% (inactive)
same,outcome,[7],inactive
same,activation,[8],-0.0214% (inactive)
same,max response,[6],-0.672% (inactive)
O=c1cc(-c2ccccc2)oc2cc(O)cc(O)c12,Potency,[1],10.9 µM (active)
same,activation,[2],22.8% (inactive)
same,activation,[3],-2.47% (inactive)
same,Potency,[8],39.8 µM (active)
same,max response,[6],-1.65% (inactive)
CCCNC(=O)NS(=O)(=O)c1ccc(Cl)cc1,Potency,[1],inactive
same,activation,[2],-1.07% (inactive) and -0.555% (inactive)
same,activation,[3],-1.46% (inactive) and -0.938% (inactive)
same,outcome,[7],inactive
same,activation,[8],0.08% (inactive) and -1.06% (inactive)
same,max response,[6],5.97% (inactive) and -0.845% (inactive)
same,Potency,[9],inactive
CC(C)OC(=O)C(C)(C)Oc1ccc(C(=O)c2ccc(Cl)cc2)cc1,activation,[3],-1.6% (inactive)
same,activation,[8],2.52% (inactive)
CC1=C(/C=C/C(C)=C/C=C/C(C)=C/C(=O)Nc2ccc(O)cc2)C(C)(C)CCC1,Potency,[4],15 µM (active)
same,Potency,[5],18.8 µM (active)
same,activation,[8],4.06% (inactive)
same,max response,[6],8.2% (inactive)
same,Potency,[9],26.6 µM (active)
CC(=O)O[C@]1(C(C)=O)CC[C@H]2[C@@H]3C=C(Cl)C4=CC(=O)[C@@H]5C[C@@H]5[C@]4(C)[C@H]3CC[C@@]21C,Potency,[1],54.5 µM (active) and 42.2 µM (active)
same,activation,[3],-2.59% (inactive) and -0.559% (inactive)
same,outcome,[7],inactive
same,activation,[8],1.28% (inactive) and -0.271% (inactive)
same,max response,[6],0.54% (inactive) and -4.74% (inactive)
